We go through 9 compounds from PubChem BioAssay (NCI).

What all share (test): NCI-60 one-dose screen, 48 h (100 = growth as untreated, 0 = no growth, -100 = all killed)
The test system of one experiment is SK-MEL-2 melanoma. As to conditions: 10 µM unless noted.
Another experiment has as its system EKVX NSCLC. As to conditions: 10 µM unless noted.
The subject of another experiment is SN12C renal. As to conditions: 10 µM unless noted.
Another experiment relates to TK-10 renal. As to conditions: 10 µM unless noted.
The subject of the next experiment is ACHN renal. As to conditions: 10 µM unless noted.
In another experiment the test system is CAKI-1 renal. As to conditions: 10 µM unless noted.
Another experiment has as its system A498 renal. As to conditions: 10 µM unless noted.
A further experiment deals with CCRF-CEM leukemia. As to conditions: 10 µM unless noted.
A further experiment relates to MOLT-4 leukemia. As to conditions: 10 µM unless noted.
The subject of another experiment is SR leukemia. Conditions: 10 µM unless noted.
Another experiment relates to RPMI-8226 leukemia. As to conditions: 10 µM unless noted.
For the next experiment, the system named is OVCAR-8 ovarian. Conditions: 10 µM unless noted.
For the next experiment, the system named is OVCAR-5 ovarian. Conditions: 10 µM unless noted.
A further experiment deals with OVCAR-4 ovarian. Conditions: 10 µM.
In a further experiment the test system is SK-OV-3 ovarian. Conditions: 10 µM unless noted.
The subject of the next experiment is IGROV1 ovarian. Conditions: 10 µM unless noted.
For another experiment, the system named is OVCAR-3 ovarian. As to conditions: 10 µM unless noted.
A further experiment deals with UO-31 renal. As to conditions: 10 µM unless noted.
In the next experiment the test system is HS 578T breast. Conditions: 10 µM unless noted.
A further experiment deals with NCI/ADR-RES ovarian. Conditions: 10 µM unless noted.

About 83,000 compounds went through this panel and 20% of them were active in at least one assay; those are over-represented in the sample as a whole.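 Compound tested at a single concentration for 48 hours in 96-well plates; a percent growth value below 10 was scored as active.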 Values without a mark were called inactive. Active and inactive are the calls of the source.

Consider `Cc1nc(-c2ccccc2)sc1CC#N`, for which the growth was 112% in the experiment with SK-MEL-2 melanoma; 101% in the experiment with EKVX NSCLC; 103% in the experiment on SN12C renal; 79.4% in the experiment with TK-10 renal; 102% with ACHN renal; 97.6% with CAKI-1 renal. For the same compound, the growth in the experiment with A498 renal was 85.6%; in the experiment on CCRF-CEM leukemia it was 102%; with MOLT-4 leukemia it was 93.5%; with SR leukemia, 91.6%; in the experiment with RPMI-8226 leukemia, 109%; in the experiment with OVCAR-8 ovarian, 108%. Besides, the growth was 105% in the experiment with OVCAR-5 ovarian; 113% in the experiment on OVCAR-4 ovarian; 108% in the experiment with SK-OV-3 ovarian; 102% in the experiment on IGROV1 ovarian; 116% in the experiment on OVCAR-3 ovarian.

Turning to `CC1(C)C(=O)/C(=C\c2cccnc2)C[C@]2(C)[C@H]3CC[C@@H]4[C@H]5[C@H](C(=O)/C=C/c6cccnc6)CC[C@]5(C(=O)O)CC[C@@]4(C)[C@]3(C)CC[C@@H]12`, the growth in the experiment with SK-MEL-2 melanoma was -55.1% [100 µM] (active); in the experiment on EKVX NSCLC it was -73% [100 µM] (active); in the experiment with SN12C renal, -29.4% [100 µM] (active); in the experiment on UO-31 renal, -32.9% [100 µM] (active); in the experiment with ACHN renal it was -71.1% [100 µM] (active); with A498 renal, -77.5% [100 µM] (active). Moreover, the growth is -6.59% [100 µM] (active) in the experiment with CCRF-CEM leukemia; 4.49% [100 µM] (active) in the experiment on MOLT-4 leukemia; 25.8% [100 µM] in the experiment with SR leukemia; -27% [100 µM] (active) with RPMI-8226 leukemia; 0.147% [100 µM] (active) with OVCAR-8 ovarian; -49% [100 µM] (active) in the experiment on OVCAR-5 ovarian. The growth with SK-OV-3 ovarian was -68.5% [100 µM] (active); in the experiment on IGROV1 ovarian it was -34.3% [100 µM] (active); in the experiment with OVCAR-3 ovarian, -75.4% [100 µM] (active); in the experiment on HS 578T breast, -0.172% [100 µM] (active); in the experiment with NCI/ADR-RES ovarian, -1.33% [100 µM] (active).

As to `CSc1cccc([N+](=O)[O-])c1`, the growth with SK-MEL-2 melanoma was 106%; in the experiment with EKVX NSCLC, 103%; with SN12C renal it was 86.2%; in the experiment on UO-31 renal, 95.7%; in the experiment on ACHN renal, 102%; with CAKI-1 renal, 101%. The growth was 121% with A498 renal; 90.3% in the experiment with CCRF-CEM leukemia; 107% in the experiment on MOLT-4 leukemia; 107% in the experiment on SR leukemia; 96.8% with RPMI-8226 leukemia; 107% in the experiment on OVCAR-8 ovarian. Moreover, the growth in the experiment with OVCAR-5 ovarian was 101%; in the experiment with SK-OV-3 ovarian it was 97.8%; in the experiment with IGROV1 ovarian, 101%; in the experiment with OVCAR-3 ovarian, 110%; with HS 578T breast, 107%; in the experiment with NCI/ADR-RES ovarian, 109%.

As to `CCOC(=O)n1cc(C2=C(c3ccc(OC)c(OC)c3)COC2=O)c2ccccc21`, the growth in the experiment on SK-MEL-2 melanoma is 62.1%; in the experiment with EKVX NSCLC, 51.5%; in the experiment on SN12C renal, 18.5%; in the experiment on UO-31 renal, 26.5%; in the experiment with ACHN renal, 23.1%; in the experiment on CAKI-1 renal, 23.6%. In addition, the growth was -25.3% (active) in the experiment on A498 renal; 11.6% with MOLT-4 leukemia; 18.1% with SR leukemia; 27.9% in the experiment on RPMI-8226 leukemia; 25.5% in the experiment on OVCAR-8 ovarian; 50.1% with OVCAR-5 ovarian. Moreover, the growth is 35.3% in the experiment with OVCAR-4 ovarian; 18.2% in the experiment on IGROV1 ovarian; -42.6% (active) in the experiment with OVCAR-3 ovarian; 36.2% in the experiment on HS 578T breast; 8.29% (active) with NCI/ADR-RES ovarian.

On to `C=C(C)[C@@H]1CC[C@]2(COCCC#N)CC[C@]3(C)[C@H](CC[C@@H]4[C@@](C)(CCCNCCC#N)[C@H](C(=C)C)CC[C@]43C)[C@@H]12`, for which the growth in the experiment on SK-MEL-2 melanoma is 10% [100 µM]; in the experiment on EKVX NSCLC, 92.9% [100 µM]; in the experiment on SN12C renal it was 27.9% [100 µM]; in the experiment with UO-31 renal, 15.3% [100 µM]; with ACHN renal it was 11.4% [100 µM]; in the experiment on MOLT-4 leukemia it was 2.22% [100 µM] (active). Moreover, the growth is 19.1% [100 µM] in the experiment on SR leukemia; -37.1% [100 µM] (active) with RPMI-8226 leukemia; 3.88% [100 µM] (active) in the experiment with OVCAR-8 ovarian; 36.7% [100 µM] in the experiment on OVCAR-5 ovarian; 65.1% [100 µM] with SK-OV-3 ovarian; 7.81% [100 µM] (active) in the experiment with IGROV1 ovarian. Also, the figures for the growth with OVCAR-3 ovarian, in the experiment on HS 578T breast and in the experiment with NCI/ADR-RES ovarian were -0.365% [100 µM] (active), 22.2% [100 µM] and 46.3% [100 µM], respectively.

As for `N#C/C(C(=O)c1ccccc1)=C1/C(=O)Nc2ccc(F)cc21`, the growth is 108% in the experiment on SK-MEL-2 melanoma; 94.2% with EKVX NSCLC; 98% with SN12C renal; 74% with UO-31 renal; 92.6% in the experiment on ACHN renal; 86.3% with CAKI-1 renal. Besides, the growth in the experiment on A498 renal was 81.1%; in the experiment with MOLT-4 leukemia it was 104%; in the experiment on SR leukemia, 118%; in the experiment on RPMI-8226 leukemia it was 104%; with OVCAR-8 ovarian it was 101%; with OVCAR-5 ovarian it was 106%. Besides, the growth is 84.5% in the experiment on SK-OV-3 ovarian; 97.4% in the experiment with IGROV1 ovarian; 106% with OVCAR-3 ovarian; 98.6% in the experiment on HS 578T breast; 97.5% with NCI/ADR-RES ovarian.

For the compound `Oc1ccc(N=Nc2nccs2)c(O)c1`, the growth with SK-MEL-2 melanoma is 97.7%; in the experiment on EKVX NSCLC, 41.4%; with SN12C renal, 73.7%; in the experiment on UO-31 renal it was 39.2%; in the experiment on ACHN renal, 30.3%; with CAKI-1 renal it was 25.9%. Moreover, the growth with A498 renal is 225%; in the experiment on CCRF-CEM leukemia, 19.5%; with MOLT-4 leukemia, 11.8%; with SR leukemia it was 8.21% (active); with RPMI-8226 leukemia, 20.1%; in the experiment on OVCAR-8 ovarian, 36.4%. Also, the growth in the experiment on OVCAR-5 ovarian was 87.5%; in the experiment with OVCAR-4 ovarian it was 25.9%; in the experiment on SK-OV-3 ovarian it was 78.2%; with IGROV1 ovarian, 42.9%; in the experiment on OVCAR-3 ovarian, -1.86% (active); with HS 578T breast, 80.2%. Further, the growth in the experiment with NCI/ADR-RES ovarian was 12.4%.

Consider `O=C(Nc1ccc(Nc2ccncc2)cc1)c1ccc([N+](=O)[O-])cc1`, for which the growth in the experiment with SK-MEL-2 melanoma is 94.8%; in the experiment on EKVX NSCLC, 69.9%; in the experiment with SN12C renal it was 72.9%; in the experiment on UO-31 renal it was 55.6%; with ACHN renal, 80.4%; in the experiment on CAKI-1 renal, 52.6%. In addition, the growth was 76% with A498 renal; 6.48% (active) in the experiment with MOLT-4 leukemia; -45.3% (active) in the experiment on SR leukemia; 22.8% with RPMI-8226 leukemia; 61% in the experiment with OVCAR-8 ovarian; 101% in the experiment on OVCAR-5 ovarian. Further, the growth in the experiment on OVCAR-4 ovarian was 67.3%; in the experiment with SK-OV-3 ovarian it was 88.6%; in the experiment on IGROV1 ovarian, 85.4%; with OVCAR-3 ovarian, 60.4%; in the experiment with HS 578T breast it was 95.4%; in the experiment on NCI/ADR-RES ovarian it was 92%.

On to `CN(C)Cc1ccc[nH]1`, for which the growth with SK-MEL-2 melanoma is 93.5%; in the experiment with EKVX NSCLC, 90.4%; with SN12C renal, 70.4%; in the experiment with UO-31 renal, 88.9%; in the experiment with ACHN renal it was 101%; in the experiment with A498 renal, 76.8%. The growth is 118% with CCRF-CEM leukemia; 107% in the experiment with MOLT-4 leukemia; 102% in the experiment on SR leukemia; 136% in the experiment on RPMI-8226 leukemia; 95.1% in the experiment with OVCAR-8 ovarian; 76.3% in the experiment on OVCAR-5 ovarian. In addition, the growth was 109% in the experiment with OVCAR-4 ovarian; 106% in the experiment with SK-OV-3 ovarian; 99.5% in the experiment with OVCAR-3 ovarian; 113% in the experiment with HS 578T breast; 77.9% with NCI/ADR-RES ovarian.
